Measurements published in the supplement of paper PMC8726507.
Unmarked numbers belong to inactive results.

The molecules below were run on Plasmodium falciparum NF54-HGL (transmission to Anopheles stephensi) (assay: percentage of barcode signal found in uninfected mosquitoes (transmission-blocking activity); higher = stronger blocking of transmission to mosquito, active = 80 or more). Conditions: 10 µM; gametocyte preincubation time 24 h; readout time post-feed 8 days.
Experimental: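 The mixture was fed to Anopheles stephensi in 96-well plates as blood meals tagged with DNA-barcoded Asaia bacteria. Eight days later, mosquitoes were classed infected or uninfected by luminescence (mean + 5 SD of unfed controls). Barcodes were quantified by Luminex MagPlex-TAG in the pooled uninfected and infected Asaia cultures, background-corrected, and the score is % of barcode signal in uninfected mosquitoes = 100*Iu/(Iu+Ii).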
Cc1ncc(-c2ccnc(Nc3ccc(S(C)(=O)=O)cc3)n2)n1C(C)C was tested, and the “percentage of barcode signal found in uninfected mosquitoes” value (“percentage of barcode signal found” below) was 82.6% (active).
O=C(NC1CC1)c1ccc(N2CCOc3ccc(Cl)cc32)s1 was tested, and the “percentage of barcode signal found” value was 49.7%.
With CS(=O)(=O)N1CCC(CCn2nc(Cc3cccc4ccccc34)c3c(N)ncnc32)CC1 the “percentage of barcode signal found” value was 45.3%.
For Cc1nc2ccccn2c1C(=O)NCc1ccc(Cl)cc1, the “percentage of barcode signal found” value was 48.8%.
In the case of Cn1ncc2c(N3CCOCC3)nc(NCCc3c[nH]c4ccccc34)nc21, the “percentage of barcode signal found” value is reported as 64.2%.
COc1ccc(N(CCc2cccc(C)n2)C(=O)C2CCCCC2)cc1 was tested, and the “percentage of barcode signal found” value was 29.5%.
With COC(=O)c1cccc2oc(-c3cccc(OC)c3NC(=O)c3cc(-c4ccccc4)on3)nc12 the “percentage of barcode signal found” value was 31%.
CN(C)c1cc(NC(=O)Nc2ccccc2)c2ccccc2n1 was tested, and the “percentage of barcode signal found” value was 88.3% (active).
For Brc1cncc(-c2cc(NCCCn3ccnc3)nc(-c3ccccc3)n2)c1, the “percentage of barcode signal found” value was -0.102%.
In the case of O=C(C(Cc1c[nH]c2ccccc12)NS(=O)(=O)c1ccc(Cl)cc1)N1CCCCC1 (stereo not given), the “percentage of barcode signal found” value is reported as 62.5%.
In the case of Clc1ccc(CCNc2cc(-c3ccccc3)nc3ncnn23)cc1, the “percentage of barcode signal found” value is reported as -1.04%.
CCc1c(C)nc(-n2nc(C)cc2NC(=O)c2ccccc2SC)[nH]c1=O was tested, and the “percentage of barcode signal found” value was 53.6%.
In the case of CNc1nnc(Sc2cnn(-c3ccccc3)c(=O)c2Cl)s1, the “percentage of barcode signal found” value is reported as 76.3%.
In the case of O=C(NCc1ccoc1)N1CCN(Cc2ccc3c(c2)OCO3)CC1, the “percentage of barcode signal found” value is reported as 25.5%.
Cc1nc(-c2ccccn2)nc(N2CCC(Cc3ccccc3)C2)c1Cl (stereo not given) was tested, and the “percentage of barcode signal found” value was 78%.
For COc1ccccc1OCCCCn1c(C2CC2)nc2ccccc21, the “percentage of barcode signal found” value was 48.5%.
With N=C(N)c1ccc(OCCCCCOc2ccc(C(=N)N)cc2)cc1 the “percentage of barcode signal found” value was 77.2%.
In the case of N#Cc1ccc(-c2cnc(N)c(-c3ccc(C(N)=O)cc3)n2)cc1, the “percentage of barcode signal found” value is reported as 69.6%.
For O=C(NCCN1CCCC1)c1cc(NCCCCN2CCC(F)(F)CC2)nc2ccc(Cl)cc12, the “percentage of barcode signal found” value was 91.2% (active).

Same assay, conditions: 20 µM; gametocyte preincubation time 24 h; readout time post-feed 8 days
With COc1cc(OC)cc(C(=O)NCC2Cc3cc(Cl)cc(-c4ccncc4)c3O2)c1 (stereo not given) the “percentage of barcode signal found” value was 1.01%.
With c1ccc(Oc2ccc(-c3cc(N4CCOCC4)[nH]n3)cc2)cc1 the “percentage of barcode signal found” value was 1.03%.
For O=C(Nc1nnc(S)s1)c1cc(Br)ccc1Cl, the “percentage of barcode signal found” value was 18.9%.
With Cc1ccc2nc(C)c(-c3ccn(Cc4ccccc4)n3)n2c1 the “percentage of barcode signal found” value was 71.6%.
With CNC(=O)CNc1nc(-c2ccccn2)nc2scc(-c3ccccc3)c12 the “percentage of barcode signal found” value was 69.6%.
In the case of c1ccc(Oc2ccc(-c3cncc(-c4ccc5[nH]ccc5c4)n3)cc2)cc1, the “percentage of barcode signal found” value is reported as 29%.
O=C(C1CCN(c2nnc(-n3cccc3)s2)CC1)N1CCC(Cc2ccccc2)CC1 was tested, and the “percentage of barcode signal found” value was 28.5%.
For c1ccc(Oc2ccc(-c3cc(CN4CCOCC4)[nH]n3)cc2)cc1, the “percentage of barcode signal found” value was 3.15%.
For COc1ccc(CN2CCOc3ccc(C(C)(O)CN(C)C)cc3C2)cc1C (stereo not given), the “percentage of barcode signal found” value was 36.4%.
Clc1ccc(CN2CCN(C3=NCCN3)CC2)cc1Cl was tested, and the “percentage of barcode signal found” value was 4.45%.
For CCc1ccc(S(=O)(=O)Nc2cc(CN3CCN(CCC(C)C)CC3)ccc2C)cc1, the “percentage of barcode signal found” value was 22.9%.
For COc1cccc(NC(=O)c2c(NC(=O)c3cccnc3)sc3c2CCC3)c1, the “percentage of barcode signal found” value was 34.2%.
Cc1cc(O)nc(-n2nc(C)cc2C)n1 was tested, and the “percentage of barcode signal found” value was 70.1%.
With CO[C@H]1/C=C/O[C@@]2(C)Oc3c(C)c(O)c4c(O)c(/c(=C/NN5CCN(C)CC5)c(O)c4c3C2=O)=N\C(=O)/C(C)=C\C=C/[C@H](C)[C@H](O)[C@@H](C)[C@@H](O)[C@@H](C)[C@H](OC(C)=O)[C@@H]1C the “percentage of barcode signal found” value was 20.2%.
With NS(=O)(=O)c1cccc(-c2ccc3ncc(N4CCOCC4)nc3c2)c1 the “percentage of barcode signal found” value was 64.7%.
CCc1nc2ccc(Cl)cn2c1C(=O)NCc1ccc(N2CCC(c3ccc(OC(F)(F)F)cc3)CC2)cc1 was tested, and the “percentage of barcode signal found” value was 32%.
For CC(C)(C)OC(=O)N1CCN(c2cc(-c3ccc(Oc4ccccc4)cc3)n[nH]2)CC1, the “percentage of barcode signal found” value was 39.8%.
For COc1cc(Br)cc2cc(C(=O)Nc3cccc(C(F)(F)F)c3)c(=O)oc12, the “percentage of barcode signal found” value was 19.3%.
In the case of COc1ccc(C2=NCCN2)cc1-c1cn(-c2cccc(C3=NCCN3)c2)nn1, the “percentage of barcode signal found” value is reported as 16.8%.
In the case of Cc1cc(OCC(=O)Nc2ccc(C(C)C)cc2)n(C)c(=O)c1C#N, the “percentage of barcode signal found” value is reported as 35%.
COc1ccc(-c2cncc3ccc(C(=O)NCCCn4ccnc4)nc23)cc1 was tested, and the “percentage of barcode signal found” value was 62.9%.
